# Assay results as given in the supplement of paper PMC8728848.
# Only a selection was taken, and the strongest signals are over-represented in it overall.
# Columns and labels:
# Assay in all cases: glycan array binding signal (z-score within array); higher = stronger binding
# Conditions in all cases: glycan notation: IUPAC condensed, linker removed
# [1] = biological target: Fuc(a1-2)Gal(b1-3)GlcNAc(b1-2)Man(a1-3)[Fuc(a1-2)Gal(b1-3)GlcNAc(b1-2)Man(a1-6)]Man(b1-4)GlcNAc(b1-4)[Fuc(a1-6)]GlcNAc
# Method in brief: (§1)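 Negative Z-scores can be read as non-binding. The Z-score is calculated within each array and then averaged across arrays of one protein sequence at different concentrations or buffers and across linkers. Arrays, 3228 in all, were curated from the Consortium for Functional Glycomics database and kept only where the protein sequence was available.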
# [2] = biological target: Fuc(a1-2)Gal(b1-3)GlcNAc(b1-3)Gal(b1-4)Glc
# Method in brief: as §1
# [3] = biological target: Fuc(a1-2)Gal(b1-4)GlcNAc(b1-2)Man(a1-3)[Fuc(a1-2)Gal(b1-4)GlcNAc(b1-2)Man(a1-6)]Man(b1-4)GlcNAc(b1-4)[Fuc(a1-6)]GlcNAc
# Method in brief: as §1
# [4] = biological target: Fuc(a1-2)Gal(b1-4)[Fuc(a1-3)]GlcNAc(b1-3)Gal(b1-4)[Fuc(a1-3)]GlcNAc(b1-3)Gal(b1-4)[Fuc(a1-3)]GlcNAc
# Method in brief: as §1
# [5] = biological target: Fuc(a1-2)[Gal(a1-3)]Gal(b1-3)GlcNAc(b1-2)Man(a1-3)[Fuc(a1-2)[Gal(a1-3)]Gal(b1-3)GlcNAc(b1-2)Man(a1-6)]Man(b1-4)GlcNAc(b1-4)[Fuc(a1-6)]GlcNAc
# Method in brief: as §1
# [6] = biological target: Fuc(a1-2)[Gal(a1-3)]Gal(b1-4)GlcNAc
# Method in brief: as §1
# [7] = biological target: Fuc(a1-2)[Gal(a1-3)]Gal(b1-4)GlcNAc(b1-3)[Fuc(a1-2)[Gal(a1-3)]Gal(b1-4)GlcNAc(b1-6)]GalNAc
# Method in brief: as §1
# [8] = biological target: Fuc(a1-2)[Gal(a1-3)]Gal(b1-4)GlcNAc(b1-6)GalNAc
# Method in brief: as §1
# [9] = biological target: Fuc(a1-2)[GalNAc(a1-3)]Gal(b1-3)GalNAc(b1-3)Gal(a1-4)Gal(b1-4)Glc
# Method in brief: as §1
# [10] = biological target: Fuc(a1-2)[GalNAc(a1-3)]Gal(b1-4)GlcNAc(b1-3)GalNAc
# Method in brief: as §1
# [11] = biological target: Fuc(a1-3)[Gal(b1-4)]GlcNAc(b1-3)Gal(b1-4)[Fuc(a1-3)]GlcNAc(b1-3)Gal(b1-4)[Fuc(a1-3)]GlcNAc
# Method in brief: as §1
# [12] = biological target: Fuc(a1-3)[Gal3S(b1-4)]GlcNAc6S
# Method in brief: as §1
# [13] = biological target: Fuc(b1-3)GlcNAc
# Method in brief: as §1
# [14] = biological target: Gal(a1-3)Gal(b1-3)GlcNAc(b1-2)Man
# Method in brief: as §1
# [15] = biological target: Gal(a1-3)Gal(b1-3)GlcNAc(b1-2)Man(a1-3)[Gal(a1-3)Gal(b1-3)GlcNAc(b1-2)Man(a1-6)]Man(b1-4)GlcNAc(b1-4)GlcNAc
# Method in brief: as §1
# [16] = biological target: Gal(b1-3)GlcNAc(b1-2)Man
# Method in brief: as §1
# [17] = biological target: Gal(b1-3)GlcNAc(b1-2)[Gal(b1-3)GlcNAc(b1-6)]Man(a1-6)[Gal(b1-3)GlcNAc(b1-2)Man(a1-3)]Man(b1-4)GlcNAc(b1-4)GlcNAc
# Method in brief: as §1
# [18] = biological target: Gal(b1-3)GlcNAc(b1-3)Gal(b1-4)[Fuc(a1-3)]GlcNAc
# Method in brief: as §1
# [19] = biological target: Gal(b1-3)GlcNAc(b1-3)GalNAc
# Method in brief: as §1
# [20] = biological target: Gal(b1-4)GlcNAc(b1-2)Man
# Method in brief: as §1
# [21] = biological target: Gal(b1-4)GlcNAc(b1-2)Man(a1-3)[Gal(b1-4)GlcNAc(b1-2)Man(a1-6)][GlcNAc(b1-4)]Man(b1-4)GlcNAc(b1-4)[Fuc(a1-6)]GlcNAc
# Method in brief: as §1
# [22] = biological target: Gal(b1-4)GlcNAc(b1-2)[Gal(b1-4)GlcNAc(b1-6)]Man(a1-6)[GlcNAc(b1-4)][Gal(b1-4)GlcNAc(b1-2)Man(a1-3)]Man(b1-4)GlcNAc(b1-4)GlcNAc
# Method in brief: as §1
# [23] = biological target: Gal(b1-4)GlcNAc(b1-3)Gal(b1-4)Glc
# Method in brief: as §1
# [24] = biological target: Gal(b1-4)GlcNAc(b1-3)Gal(b1-4)GlcNAc(b1-2)[Gal(b1-4)GlcNAc(b1-3)Gal(b1-4)GlcNAc(b1-6)]Man(a1-6)[Gal(b1-4)GlcNAc(b1-3)Gal(b1-4)GlcNAc(b1-2)Man(a1-3)]Man(b1-4)GlcNAc(b1-4)GlcNAc
# Method in brief: as §1
# [25] = biological target: Gal(b1-4)GlcNAc(b1-3)Gal(b1-4)GlcNAc(b1-3)Gal(b1-4)GlcNAc(b1-2)Man(a1-3)[Gal(b1-4)GlcNAc(b1-3)Gal(b1-4)GlcNAc(b1-3)Gal(b1-4)GlcNAc(b1-2)Man(a1-6)]Man(b1-4)GlcNAc(b1-4)[Fuc(a1-6)]GlcNAc
# Method in brief: as §1
# [26] = biological target: Gal(b1-4)GlcNAc(b1-3)Gal(b1-4)GlcNAc(b1-3)Gal(b1-4)GlcNAc(b1-3)Gal(b1-4)GlcNAc(b1-2)[Gal(b1-4)GlcNAc(b1-3)Gal(b1-4)GlcNAc(b1-3)Gal(b1-4)GlcNAc(b1-3)Gal(b1-4)GlcNAc(b1-6)]Man(a1-6)[Gal(b1-4)GlcNAc(b1-3)Gal(b1-4)GlcNAc(b1-3)Gal(b1-4)GlcNAc(b1-3)Gal(b1-4)GlcNAc(b1-2)Man(a1-3)]Man(b1-4)GlcNAc(b1-4)[Fuc(a1-6)]GlcNAc
# Method in brief: as §1
# [27] = biological target: Gal(b1-4)GlcNAc(b1-3)Gal(b1-4)GlcNAc(b1-3)Gal(b1-4)GlcNAc(b1-3)Gal(b1-4)GlcNAc(b1-3)Gal(b1-4)GlcNAc(b1-2)Man(a1-3)[Gal(b1-4)GlcNAc(b1-3)Gal(b1-4)GlcNAc(b1-3)Gal(b1-4)GlcNAc(b1-3)Gal(b1-4)GlcNAc(b1-3)Gal(b1-4)GlcNAc(b1-2)Man(a1-6)]Man(b1-4)GlcNAc(b1-4)[Fuc(a1-6)]GlcNAc
# Method in brief: as §1
binder,measurement,setting,value
Aap lectin (Staphylococcus epidermidis) (protein) VNLNYSSPFMSLLSMPADSSSNNTKNTIDIPPTTVKGRDNYDFYGRVDIESNPTDLNATNLTRYNYGQPPGTTTAGAVQFKNQVSFDKDFDFNIRVANNRQSNTTGADGWGFMFSKKDGDDFLKNGGILREKGTPSAAGFRIDTGYYNNDPLDKIQKQAGQGYRGYGTFVKNDSQGNTSKVGSGTPSTDFLNYADNTTNDLDGKFHGQKLNNVNLKYNASNQTFTATYAGKTWTATLSELGLSPTDSYNFLVTSS,glycan array binding signal (z-score),[1],2.87
same,glycan array binding signal (z-score),[2],-0.68
same,glycan array binding signal (z-score),[3],-0.829
same,glycan array binding signal (z-score),[4],-0.534
same,glycan array binding signal (z-score),[5],3.02
same,glycan array binding signal (z-score),[6],3.04
same,glycan array binding signal (z-score),[7],2.98
same,glycan array binding signal (z-score),[8],-0.267
same,glycan array binding signal (z-score),[9],-0.573
same,glycan array binding signal (z-score),[10],0.8
same,glycan array binding signal (z-score),[11],0.476
same,glycan array binding signal (z-score),[12],-0.816
same,glycan array binding signal (z-score),[13],0.487
same,glycan array binding signal (z-score),[14],2.18
same,glycan array binding signal (z-score),[15],2.88
same,glycan array binding signal (z-score),[16],3.17
same,glycan array binding signal (z-score),[17],-0.728
same,glycan array binding signal (z-score),[18],-0.351
same,glycan array binding signal (z-score),[19],0.183
same,glycan array binding signal (z-score),[20],3
same,glycan array binding signal (z-score),[21],0.361
same,glycan array binding signal (z-score),[22],-0.475
same,glycan array binding signal (z-score),[23],0.463
same,glycan array binding signal (z-score),[24],-0.781
same,glycan array binding signal (z-score),[25],2.92
same,glycan array binding signal (z-score),[26],0.345
same,glycan array binding signal (z-score),[27],0.727
